Reference: PubChem BioAssay (NCI)
This is part of a sample that, as a whole, favours compounds with a hit. Of some 79,000 tested, about 15% had one in any assay. Active and inactive are the calls of the source. Rule as the data show it: active = growth inhibition above about 70%; inactive = the rest.

Columns and labels:
[1] = NCI Yeast Anticancer Drug Screen. Data for the rad52 strain (AID 147);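 also: 0% = growth of vehicle-treated control cultures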; conditions: S. cerevisiae rad52 mutant growth inhibition, active compounds read high
Outline: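 Compounds are applied to a genetically defined yeast strain lacking normal DNA damage repair, and inhibition of growth is expressed relative to cultures given vehicle only.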

[2] = NCI Yeast Anticancer Drug Screen. Data for the wt1 strain (AID 149);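 also: 0% = growth of vehicle-treated wt1 cultures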; conditions: S. cerevisiae wt1 strain (SPY 50644) growth inhibition, active compounds read high
Outline: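 Yeast wt1 strain exposed to compounds; growth inhibition measured relative to vehicle-treated controls.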

[3] = NCI Yeast Anticancer Drug Screen. Data for the rad50EPP+ strain (AID 151);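 also: 0% = growth of vehicle-treated control cultures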; conditions: S. cerevisiae rad50 mutant strain, active compounds read high
Outline: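 Compounds were applied to the rad50EPP+ yeast strain, which bears a defined DNA repair alteration, and growth inhibition was determined relative to vehicle-treated cultures.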

[4] = NCI Yeast Anticancer Drug Screen. Data for the mgt1 strain (AID 153); conditions: S. cerevisiae mgt1 mutant growth inhibition, active compounds read high
Outline: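 Strain: mgt1 yeast, one of a set carrying defined DNA damage repair or cell cycle control alterations. Compound-treated growth compared with vehicle.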

[5] = NCI Yeast Anticancer Drug Screen. Data for the rad50 strain (AID 155);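 also: 0% = growth of vehicle-only cultures of the same strain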; conditions: S. cerevisiae rad50 strain growth inhibition, active compounds read high
Outline: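 Yeast carrying a defined DNA repair defect were exposed to test compounds, and growth was compared with vehicle-treated controls to give percent inhibition.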

[6] = NCI Yeast Anticancer Drug Screen. Data for the mec2-1 strain (AID 157); conditions: S. cerevisiae mec2-1 strain, active compounds read high
Outline: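 Strain: mec2-1 (DNA repair/cell cycle alteration). Compound exposure, then growth measured; inhibition expressed relative to vehicle.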

[7] = NCI Yeast Anticancer Drug Screen. Data for the rad14 strain (AID 159);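 also: 0% = growth of vehicle-treated control cultures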; conditions: S. cerevisiae rad14 strain growth inhibition, active compounds read high
Outline: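 Yeast cells carrying a defined DNA-repair defect were exposed to compounds, and growth inhibition was calculated relative to vehicle-treated control cultures.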

[8] = NCI Yeast Anticancer Drug Screen. Data for the sgs1 mgt1 strain (AID 161);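 also: 0% = growth of cultures given vehicle only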; conditions: S. cerevisiae sgs1 mgt1 strain, active compounds read high
Outline: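 Test agents were incubated with a DNA-repair-mutant yeast strain. Growth was then read and compared against vehicle-treated controls.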

[9] = NCI Yeast Anticancer Drug Screen. Data for the CLN2oe strain (AID 163);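 also: 0% = growth of vehicle-only control cultures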; conditions: S. cerevisiae CLN2oe strain, active compounds read high
Outline: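 Growth of a genetically modified yeast strain is measured after compound exposure and compared with cultures given vehicle alone.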

[10] = NCI Yeast Anticancer Drug Screen. Data for the cln2 rad14 strain (AID 165);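 also: 0% = growth equal to vehicle treated cultures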; conditions: S. cerevisiae cln2 rad14 strain, active compounds read high
Outline: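 Compounds are applied to the cln2 rad14 yeast strain, and growth is then compared with that of vehicle-treated cultures to give inhibition.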

[11] = NCI Yeast Anticancer Drug Screen. Data for the bub3 strain (AID 167); conditions: S. cerevisiae bub3 mutant strain, active compounds read high
Outline: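 Compounds were applied to a genetically altered yeast strain carrying a cell-cycle control defect. Growth inhibition was scored against vehicle-treated controls.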

[12] = NCI Yeast Anticancer Drug Screen. Data for the wt2 strain (AID 169);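 also: 0% = growth of vehicle-treated yeast cultures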; conditions: S. cerevisiae wt2 strain growth inhibition, active compounds read high
Outline: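 This strain belongs to a panel of yeast strains with defined genetic alterations in DNA damage repair or cell cycle control. Compounds are applied, and growth inhibition is measured against vehicle-treated cultures.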

[13] = NCI Yeast Anticancer Drug Screen. Data for the mlh1 strain (AID 171);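 also: 0% = growth of vehicle-treated control cultures of the same strain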; conditions: S. cerevisiae mlh1 strain growth inhibition, active compounds read high
Outline: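 Growth of the mutant yeast strain after compound exposure, expressed as inhibition relative to vehicle-only controls.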

[14] = NCI Yeast Anticancer Drug Screen. Data for the sgs1 strain (AID 173);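 also: 0% = growth of vehicle-only control cultures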; conditions: S. cerevisiae sgs1 mutant, active compounds read high
Outline: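 Growth of a yeast strain bearing a defined genetic alteration is measured after compound treatment. Inhibition is expressed relative to vehicle-only controls.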

[15] = NCI Yeast Anticancer Drug Screen. Data for the mlh1 rad18 strain (AID 175); conditions: S. cerevisiae mlh1 rad18 strain growth inhibition, active compounds read high
Outline: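 Read-out is yeast growth inhibition, calculated against vehicle-only controls. The compound was applied to a strain engineered with DNA damage repair alterations.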

[16] = NCI Yeast Anticancer Drug Screen. Data for the rad18 strain (AID 177); conditions: S. cerevisiae rad18 mutant growth inhibition, active compounds read high
Outline: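 Growth of the mutant yeast strain after compound exposure, normalised to vehicle-only cultures.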

[17] = at 5.0 µM (retest, dose inferred, filed as 0.5)
[18] = at 50.0 µM (retest, dose inferred, filed as 5.0)

Measured: growth inhibition

Cc1ccc(Cl)c2[nH]c(-c3ccccc3)cc(=O)c12
inactive: [1]; at 1.2 µM -1% | [1]; at 3.7 µM -1% | [1]; at 11.0 µM 1% | [1]; at 33.0 µM 2% | [1]; at 100.0 µM 3% | [2]; at 1.2 µM -3% | [2]; at 3.7 µM -3% | [2]; at 11.0 µM -4% | [2]; at 33.0 µM -2% | [2]; at 100.0 µM 0% | [3]; at 1.2 µM 1% | [3]; at 3.7 µM 2% | [3]; at 11.0 µM 6% | [3]; at 33.0 µM 9% | [3]; at 100.0 µM 6% | [4]; at 1.2 µM -5% | [4]; at 3.7 µM -3% | [4]; at 11.0 µM 19% | [4]; at 33.0 µM -25% | [4]; at 100.0 µM -4% | [5]; at 1.2 µM -1% | [5]; at 3.7 µM 0% | [5]; [17] -10% | [5]; at 11.0 µM -29% | [5]; at 33.0 µM 0% | [5]; [18] 13% | [5]; at 50.0 µM 29.2% | [5]; at 100.0 µM 0% | [6]; at 1.2 µM 0% | [6]; at 3.7 µM -3% | [6]; [17] -11% | [6]; at 11.0 µM 0% | [6]; at 33.0 µM -2% | [6]; [18] 10% | [6]; at 50.0 µM 40.6% | [6]; at 100.0 µM 0% | [7]; at 1.2 µM -2% | [7]; at 3.7 µM -6% | [7]; at 11.0 µM -2% | [7]; at 33.0 µM -12% | [7]; at 100.0 µM 1% | [8]; [17] -28% | [8]; [18] 12% | [8]; at 50.0 µM 55.5% | [9]; at 1.2 µM 0% | [9]; at 3.7 µM -5% | [9]; at 11.0 µM -1% | [9]; at 33.0 µM -5% | [9]; at 100.0 µM 1% | [10]; [17] -9% | [10]; [18] -2% | [10]; at 50.0 µM 13.4% | [11]; at 1.2 µM -2% | [11]; at 3.7 µM -2% | [11]; [17] -17% | [11]; at 11.0 µM 7% | [11]; at 33.0 µM 0% | [11]; at 100.0 µM 2% | [12]; at 1.2 µM -2% | [12]; at 3.7 µM -1% | [12]; at 11.0 µM -1% | [12]; at 33.0 µM -1% | [12]; at 100.0 µM -1% | [13]; at 1.2 µM 0% | [13]; at 3.7 µM -2% | [13]; at 11.0 µM -4% | [13]; at 33.0 µM -2% | [13]; at 100.0 µM 0% | [14]; at 1.2 µM -3% | [14]; at 3.7 µM -4% | [14]; at 11.0 µM -4% | [14]; at 33.0 µM -3% | [14]; at 100.0 µM 0% | [15]; [17] -18% | [15]; at 50.0 µM 62.8% | [16]; at 1.2 µM -5% | [16]; at 3.7 µM -1% | [16]; at 11.0 µM -6% | [16]; at 33.0 µM -24% | [16]; at 100.0 µM 14%
active: [11]; [18] 93% | [11]; at 50.0 µM 72% | [15]; [18] 94%
